Over roughly 33,000 sequences, “E-score (-0.5 to 0.5)” has its median near -0.016; the highest 2% begin near 0.32. The list comes from a sample in which the highest values are over-represented; it also holds similar and randomly drawn sequences.
Biological target: T1, Stp1 (UniProt B3LFK1)
T1 sequence: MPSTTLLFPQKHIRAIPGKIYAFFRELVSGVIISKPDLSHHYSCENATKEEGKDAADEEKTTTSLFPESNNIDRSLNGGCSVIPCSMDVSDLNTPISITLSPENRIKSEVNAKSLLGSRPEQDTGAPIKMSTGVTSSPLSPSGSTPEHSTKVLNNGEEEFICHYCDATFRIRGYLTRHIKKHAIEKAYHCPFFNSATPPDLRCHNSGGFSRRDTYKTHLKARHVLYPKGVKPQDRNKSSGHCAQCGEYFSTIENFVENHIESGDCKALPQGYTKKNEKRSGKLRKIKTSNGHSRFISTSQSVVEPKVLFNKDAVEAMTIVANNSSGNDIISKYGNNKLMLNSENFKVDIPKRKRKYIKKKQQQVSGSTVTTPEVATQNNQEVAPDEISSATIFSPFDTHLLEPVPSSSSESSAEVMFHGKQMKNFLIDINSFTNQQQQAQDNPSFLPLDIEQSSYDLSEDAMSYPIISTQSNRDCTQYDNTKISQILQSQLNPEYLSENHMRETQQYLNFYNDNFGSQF
Assay: PBM E-score (8-mer binding enrichment) (E-score (-0.5 to 0.5)); higher = stronger / more preferred TF binding
Conditions: protein concentration: 200 nM; construct: GST-full length
Summary of the method: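 Using PURExpress in vitro transcription/translation, GST-tagged yeast transcription factors were made in full-length or DNA-binding-domain form. These were applied at about 100-200 nM to double-stranded universal all-10-mer Agilent arrays, and bound protein was detected with fluorescent anti-GST. Scans were normalised with masliner before the Universal PBM Analysis Suite assigned E-scores to ungapped eight-base words pooled with their reverse complements.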

Sequence	PBM E-score
AAATGCAA	0.0071
ATACGGGA	0.125
GGAATTGA	0.0238
AGTGCCAC	0.242
TCTTTGCA	0.165
AGCACTAA	0.132
AGCACGGG	0.14
CCCCGTCA	-0.177
CATGGCGA	-0.0243
CCGGCTCA	0.0597
CCGGCTAC	0.0509
AGCCGAAC	-0.0533
GAAACCTA	-0.22
GGAAAAAA	0.149
AGTGCGGG	-0.0896
CCCTATCG	-0.196
ACTTTACG	0.0861
AACACCCG	0.151
GACGGAAC	-0.0397
AGGCAAAC	0.118
CCGTTCTA	0.237
AAGACGGC	0.318
AAGCGCTT	0.0783
AGCGGCCA	-0.114
GGGCAAAA	0.142

Sequence	PBM E-score
GTTAAGAA	0.0825
GGCGCTAA	0.37
AACTGTCA	-0.0285
AAAACATG	-0.00948
TGGCACCA	0.176
ACAAATGC	0.155
CAGGGCAA	0.0617
GTGCTAAC	-0.0443
AGCGGCTA	0.165
ACGCCACA	0.295
CGCGCTGC	0.122
AGGTGAAG	-0.132
GCTCAGAA	0.00512
GAGGCGGC	0.374
GCTTGAAC	0.111
CGTGCGGA	0.3
CCCGGCTC	-0.238
ACCCGTGG	-0.0825
CCGATGCC	0.264
AGTCGCCG	0.369
CAGGCACG	0.174
CGGCATCA	0.438
AAGCGGGA	-0.095
ACAGCCGT	0.354
AAGTGCCG	0.453

Sequence	PBM E-score
ACGTCAAC	0.0286
CGGCAATC	0.332
GTTGTGGA	-0.0929
ATGTCGCA	0.0188
ATGCCTCC	-0.0159
ACGTAGAT	-0.0617
AGCTGCTC	-0.127
CGTGTGGC	0.353
AGGCGCGA	0.392
ATACGCCC	-0.157
CGACGGCC	0.0289
GGCGGCCC	0.0299
AGGCATAG	0.15
CCTGGACA	-0.187
CACGCGGC	0.459
CCTAAAGC	0.00183
CATTATGG	-0.177
ACTCCAGG	-0.175
AGCAACCC	-0.306
ACACGCCG	0.351
ACGTAGTA	0.103
CATAGACA	0.0911
CTCGGCAC	0.3
CTAGCGCC	0.16
CTGCGGCA	0.422

Sequence	PBM E-score
ACATAAGC	0.00404
GATACGGC	0.463
GCGCTCGA	0.0767
CTGCCGTC	0.299
ACGCGGCC	0.326
AACGCTCC	-0.122
AAGTGTGC	0.122
CCGCGCCA	0.252
CGGCGCCG	0.484
AGGCAAAA	0.344
AAGGCGGA	-0.099
AACTATCG	-0.203
CGCGCTAA	0.227
GAAGCGGC	0.426
CAGGAGCC	-0.0638
CTGTGCCC	0.242
CACTGCCA	0.0847
AATGCCGT	0.485
CAGCGGCA	0.3
ACCATGCC	0.199
AATAGACC	-0.159
CGATGCCA	0.105
AGGTGCCA	-0.0228
ATCACTAA	0.0331
ATAATGCC	0.325

Sequence	PBM E-score
ATGCTATC	-0.218
AGGGCGAG	-0.12
GCAACCTA	0.081
AAGGCGGG	-0.112
ACTCCGCG	0.068
AGGCGGGA	-0.183
ACGGCTGA	0.147
GAAGCTGC	-0.188
AGGGGCGC	0.232
AAGTTATC	-0.0807
GAGGCGTA	0.278
AACGCACG	0.36
GCTGGGTA	-0.175
CAGCGATC	-0.127
AACGGCGA	0.452
AACGCGGC	0.443
ATGCCGTG	0.484
AAGAGCCG	0.336
ACTGCGGC	0.381
AGCACGAA	0.0412
GGGCGTCA	-0.037
GGGCACCC	-0.0477
GATATATA	0.314
CGGCGGCC	0.214
ACCGTTGA	-0.134

Sequence	PBM E-score
CGCTAGGA	-0.0128
AGTGCCTA	0.21
CACGGCGG	0.417
ACCGAAAT	0.0238
ACCGCAAC	-0.0924
AGTAACGC	0.192
AGCGTGCC	0.126
GCCGGCAC	0.273
ACGGCTCA	0.403
GCGGCAAA	0.383
CTTATAGC	-0.0511
GCGGCTCC	0.315
GCCGCGCA	0.476
CTGCGCCC	-0.113
AGTCGCCC	-0.174
CCGCGGGC	0.215
ATAACCCC	-0.223
AGCCTATG	-0.0976
TACGTAAA	0.189
CAGGCACC	-0.107
CGCCGCAC	0.478
CAGAACGA	0.00724
CAGGGCAG	-0.114
CATATAAG	0.118
AACGGCTA	0.372

Sequence	PBM E-score
CTAAACTA	-0.0468
GCCGAGGA	0.0308
CGGCATAC	0.27
TAGCTGAA	-0.0818
CGAACCTC	-0.0892
GAGAGGCA	0.208
ATCACGGC	0.351
AGATGCCC	0.06
AATGGCAG	0.0303
TCTCGAGA	-0.01
CACACGGA	0.253
AACTGCCG	0.329
ACTCACAC	-0.063
AGTGGGTG	-0.0322
GACGCCCC	-0.00392
AGCACCGA	0.0493
ATTCCTCA	0.0196
GCTGTTGA	0.169
AGAACGCA	-0.00423
AAAGGCAG	0.172
CTCAGTCC	-0.195
CCACGGCG	0.478

— the supplement of paper PMC3334620
